{"source": "PubChem BioAssay", "note": "The source made the active and inactive calls.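 Rule for the calls: active = compounds killing one labelled cell type while sparing the other, by normalised counts and ratio limits, not self-fluorescent; inactive = the rest.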"}
{"test": "differential killing of epithelial or mesenchymal cells, primary screen, imaging, PC-3E GFP, TEM4-18 mCherry, co-culture (AID 1345086);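 note: normalised mesenchymal count divided by normalised epithelial count so high means epithelial killing; cells exposed to compound for 72 h before imaging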", "settings": "imaging cell counts, at 1 µM, actives lie on both sides, counts scaled to control wells, 1 = unselective"}
{"molecule": "CC(=O)NC1[C@@H](O)C2OC(c3ccccc3)OCC2O[C@H]1Sc1ccccc1", "note": "(some centres undefined)", "red/green cell ratio (normalised)": "1.03 (inactive)"}
{"molecule": "COC(=O)/C=C/C(C)=C/C=C/C(C)=C/C=C/C=C(C)/C=C/C=C(C)/C=C/C(=O)O", "red/green cell ratio (normalised)": "0.81 (inactive)"}
{"molecule": "COc1cc2c(cc1OC)C1C(=O)c3c(O)cc4c(c3OC1CO2)C=CC(C)(C)O4", "note": "(centres undefined)", "red/green cell ratio (normalised)": "0.7 (inactive)"}
{"molecule": "COC(=O)CC1C(C)(C)C(OC(C)=O)[C@@H]2[C@@H](OC(C)=O)[C@]34O[C@@]2(O)C1(C)C3CC[C@]1(C)C4=CC(=O)O[C@H]1c1ccoc1", "note": "(some centres undefined)", "red/green cell ratio (normalised)": "1.07 (inactive)"}
{"molecule": "COc1cc(C)c(Oc2cc(C)cc(O)c2O)c(O)c1", "red/green cell ratio (normalised)": "0.97 (inactive)"}
{"molecule": "Cc1c(O)c(O)cc2oc3cc(O)cc(O)c3c(=O)c12", "red/green cell ratio (normalised)": "1.06 (inactive)"}
{"molecule": "COC1=CC(=O)C(C)=C(C[C@@H](C)O)C1=O", "red/green cell ratio (normalised)": "1.12 (inactive)"}
{"molecule": "COC(=O)C1O[C@H](OC)[C@@H](OCc2ccccc2)[C@@H](OCc2ccccc2)C1O", "note": "(some centres undefined)", "red/green cell ratio (normalised)": "1 (inactive)"}
{"molecule": "Clc1ccc2ncc(Cl)nc2c1", "red/green cell ratio (normalised)": "1.15 (inactive)"}
{"molecule": "C[C@@H]1CCC2[C@](C)(CO)[C@@H](O)CC[C@]2(C)[C@@]12CC[C@@](CO)(CCO)O2", "note": "(some centres undefined)", "red/green cell ratio (normalised)": "0.93 (inactive)"}
{"molecule": "NC(=O)C[C@H](NC(=O)OCc1ccccc1)C(=O)O", "red/green cell ratio (normalised)": "1.25 (inactive)"}
{"molecule": "CC[C@H](O)c1oc(=O)cc(OC)c1C", "red/green cell ratio (normalised)": "0.96 (inactive)"}
{"molecule": "CCC[C@@H]1Cc2cc3c(-c4c(O)cc(O)c5c(O)c6c(cc45)C[C@@H](CCC)OC6=O)c(O)cc(O)c3c(O)c2C(=O)O1", "red/green cell ratio (normalised)": "0.85 (inactive)"}
{"molecule": "COC(=O)C[C@H]1C2(C)CC34OC5(C)O[C@]6(C7/C(=C(/O)C(C)C)C(=O)O[C@@H](c8ccoc8)[C@]7(C)C(OC(C)=O)[C@@H](OC(C)=O)[C@]6(O5)C13C)[C@H](OC(C)=O)[C@@]4(O)C2OC(=O)C(C)C", "note": "(some centres undefined)", "red/green cell ratio (normalised)": "1.02 (inactive)"}
{"molecule": "C[C@]12C=CC(=O)NC1CCC1C2CC[C@@]2(C)C1CC[C@@H]2C(=O)Nc1cc(C(F)(F)F)ccc1C(F)(F)F", "note": "(some centres undefined)", "red/green cell ratio (normalised)": "0.83 (inactive)"}
{"molecule": "OCc1cc(Br)ccc1Cl", "red/green cell ratio (normalised)": "1.07 (inactive)"}
{"molecule": "C=C1[C@@H](C)C2[C@H](Cc3c[nH]c4ccccc34)NC(=O)[C@]23C(=O)/C=C/C(=O)[C@H](OC(C)=O)/C(C)=C/[C@@H](C)C/C=C/[C@H]3[C@@H]1O", "note": "(some centres undefined)", "red/green cell ratio (normalised)": "1.13 (inactive)"}
{"molecule": "COC(=O)[C@]12Oc3c(c(O)cc4c3C3C=C[C@]5(C4)C(=C(O)c4c(O)cc(C)cc4[C@@H]5OC(C)=O)C3=O)C(O)=C1C(=O)C=C[C@@H]2O", "red/green cell ratio (normalised)": "0.99 (inactive)"}
{"molecule": "Cc1cc(O)c(C(=O)c2c(O)cccc2O)c(C(=O)O)c1", "red/green cell ratio (normalised)": "0.99 (inactive)"}
{"molecule": "CCCCCCCCC[C@H]1O[C@]2(O)CC[C@H](O)[C@]2(O)[C@@H]1O", "red/green cell ratio (normalised)": "0.97 (inactive)"}
{"molecule": "C/C=C/[C@@H]1CC[C@@H]2C[C@H](C)CC[C@H]2[C@]1(C)C(=O)[C@H]1OC(=O)[C@@H](CO)N(C)C1=O", "red/green cell ratio (normalised)": "1.09 (inactive)"}
{"molecule": "O=C(O)CCCCCCCC(O)C(O)CCCCCCO", "note": "(centres undefined)", "red/green cell ratio (normalised)": "1.02 (inactive)"}
{"molecule": "COc1c(N2CC[C@@H](CN)C2)c(F)cc2c(=O)c(C(=O)O)cn(Cc3ccc4ccccc4c3)c12", "red/green cell ratio (normalised)": "1.09 (inactive)"}
{"molecule": "O=C(O)CC1OCc2c(O)cccc21", "note": "(centres undefined)", "red/green cell ratio (normalised)": "0.47 (inactive)"}
{"molecule": "C=C1[C@@H](C)C2[C@H](Cc3c[nH]c4ccccc34)NC(=O)[C@]23C(=O)/C=C/[C@H](O)C(=O)/C(C)=C/[C@@H](C)C/C=C/[C@H]3[C@@H]1O", "note": "(some centres undefined)", "red/green cell ratio (normalised)": "1.13 (inactive)"}
{"molecule": "CO[C@H]1CC(O[C@@H]2/C(C)=C/C[C@@H]3C[C@@H](C[C@]4(C=C[C@H](C)[C@@H](C5CCCCC5)O4)O3)OC(=O)[C@@H]3C=C(C)[C@@H](O)C4OC/C(=C\\C=C\\[C@@H]2C)[C@]43O)O[C@@H](C)C1O[C@H]1C[C@H](OC)[C@@H](O)[C@H](C)O1", "note": "(some centres undefined)", "red/green cell ratio (normalised)": "1.04 (inactive)"}
{"molecule": "C/C=C/[C@@H]1C=C[C@@H]2C[C@H](C)CC[C@H]2[C@]1(C)/C(O)=C1\\C(=O)[C@H](CO)N(C)C1=O", "red/green cell ratio (normalised)": "1.03 (inactive)"}
{"molecule": "CC(C)CC1OC23SCC(c4ccccc4)N2C(=O)C1C(C)(C)S3", "note": "(centres undefined)", "red/green cell ratio (normalised)": "0.9 (inactive)"}
{"molecule": "COC(=O)[C@@H](C)Oc1ccc(O)cc1", "red/green cell ratio (normalised)": "1.27 (inactive)"}
{"molecule": "CC1(C)C(=O)C=C[C@@]2(C)C1C=C[C@]1(C)C2CC[C@@]2(C)[C@H](c3ccoc3)OC(=O)[C@H]3O[C@]321", "note": "(some centres undefined)", "red/green cell ratio (normalised)": "1.3 (inactive)"}
{"molecule": "C=C(C)C#CC1=C[C@@H](O)[C@@H]2O[C@]2([C@H](O)C=C(C)C)[C@@H]1O", "red/green cell ratio (normalised)": "0.95 (inactive)"}
{"molecule": "C[C@@H](O)[C@H]1C(=O)N2C(C(=O)O)=C(SC3CN[C@H](C(=O)N(C)C)C3)[C@H](C)[C@H]12", "note": "(some centres undefined)", "red/green cell ratio (normalised)": "1.01 (inactive)"}
{"molecule": "Cc1cc(O)c2c(c1)Cc1cccc(O)c1C2=O", "red/green cell ratio (normalised)": "0.94 (inactive)"}
{"molecule": "O[C@@H]1[C@H](O)CO[C@H]1O", "red/green cell ratio (normalised)": "0.77 (inactive)"}
{"molecule": "Cc1ccc(S[C@H]2OC(CO)C(O)[C@@H]3OC(=O)N[C@H]23)cc1", "note": "(some centres undefined)", "red/green cell ratio (normalised)": "0.98 (inactive)"}
{"molecule": "CC1CN(c2c(F)c(N)c3c(=O)c(C(=O)O)cn(C4CC4)c3c2F)C[C@H](C)N1", "note": "(some centres undefined)", "red/green cell ratio (normalised)": "0.99 (inactive)"}
{"molecule": "CCC(C)[C@H]1O[C@]2(CC[C@@H]1C)C[C@@H]1C[C@@H](C/C=C(\\C)[C@@H](OC3C[C@H](OC)C(O[C@H]4C[C@H](OC)[C@@H](O)[C@H](C)O4)[C@H](C)O3)[C@@H](C)/C=C/C=C3\\COC4[C@H](O)C(C)=C[C@@H](C(=O)O1)[C@]34O)O2", "note": "(some centres undefined)", "red/green cell ratio (normalised)": "0.84 (inactive)"}
{"molecule": "CC(=O)N[C@@H]1[C@@H](OC(C)C(=O)O)[C@H](O)[C@@H](CO)O[C@H]1O", "note": "(some centres undefined)", "red/green cell ratio (normalised)": "0.95 (inactive)"}
{"molecule": "COc1c(F)c(F)cc2c(=S)c(C(=O)O)cn(C3CC3)c12", "red/green cell ratio (normalised)": "0.91 (inactive)"}
